Experiment [1] is described as follows: CCTE_Shafer_MEA_dev_active_electrodes_number: CCTE's Neural Network Formation Assay for Number of Active Electrodes, Shafer Lab (AID 2284040; active = hit-call score of the fitted dose curve at least 0.9, where 1 is the maximum;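 for AC50: potency for loss of active electrodes versus DMSO so lower counts are hits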). Put shortly: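 Rat cortical primary cultures, 1.5 x 10^5 cells/well, PEI-coated MEA, laminin drop. Continuous exposure DIV 0–12; full media/compound change DIV 5, 9. Readout: electrodes with mean firing ≥5 spikes/min; AUC across days; loss vs DMSO.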

Experiment [2] can be described thus: CCTE_Shafer_MEA_dev_burst_rate: CCTE's Neural Network Formation Assay for Burst Rate, Shafer Lab (AID 2284042).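 For AC50: potency for loss of burst rate below DMSO control.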 The method, boiled down: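 Developmental network assay measuring how 12-day exposure of rat cortical neuron cultures alters bursting on extracellular MEA recordings. Values are AUC of well-mean burst rate across four recording days, relative to DMSO vehicle.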

Experiment [3] in a line: CCTE_Shafer_MEA_dev_bursting_electrodes_number: CCTE's Neural Network Formation Assay for Number of Bursting Electrodes, Shafer Lab (AID 2284043; active = hit-call score of the fitted dose curve at least 0.9, where 1 is the maximum;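 for AC50: potency is for loss of bursting electrodes relative to DMSO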). Put shortly:
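Primary rat cortical neurons plated on 16-electrode MEA wells, exposed from day 0 with compound renewed at DIV 5 and 9. Electrodes bursting ≥1 burst per 2 min counted on days 5, 7, 9 and 12; trapezoidal AUC across days, fitted for loss versus DMSO.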

A short description of experiment [4]: CCTE_Shafer_MEA_dev_per_burst_interspike_interval: CCTE's Neural Network Formation Assay for Burst Interspike Interval, Shafer Lab (AID 2284044).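 For AC50: potency for a decrease of within-burst interspike interval below DMSO level.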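 Note: mean spike spacing inside bursts as AUC over recordings on days 5 7 9 12.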 The method, boiled down:
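Spontaneous activity of maturing rat cortical networks is recorded on DIV 5, 7, 9 and 12 under chronic compound exposure beginning at plating. Endpoint: burst interspike interval well-mean, collapsed into trapezoidal AUC and fitted in the negative direction relative to DMSO.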

A short description of experiment [5]: CCTE_Shafer_MEA_dev_burst_duration_mean: CCTE's Neural Network Formation Assay for Mean Burst Duration, Shafer Lab (AID 2284045).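 For AC50: curve fitted for loss meaning shorter burst duration than DMSO.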 Put shortly:
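Primary rat cortical neurons on 48-well 16-electrode MEA plates, exposed from day 0 with renewal at DIV 5 and 9; spontaneous activity recorded on days 5, 7, 9, 12. Well-mean burst duration across bursting electrodes, collapsed as trapezoidal AUC; DMSO baseline.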

Experiment [6] can be described thus: CCTE_Shafer_MEA_dev_interburst_interval_mean: CCTE's Neural Network Formation Assay for Mean Interburst Interval, Shafer Lab (AID 2284046).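 Note: well-mean interburst interval of bursting electrodes as AUC over four recording days; curve fitted for decrease in interburst interval relative to DMSO.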 Put shortly: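 Network formation assay in primary rat cortical cultures, exposed from DIV 0 to 12. Mean interburst interval per well, integrated as AUC over four recordings.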
Experiment [7] is described as follows: CCTE_Shafer_MEA_dev_inter_network_spike_interval_mean: CCTE's Neural Network Formation Assay for Mean Inter-network Spike Interval, Shafer Lab (AID 2284047). Put shortly:
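Compound was given at plating to primary rat cortical neurons and renewed with full medium changes on DIV 5 and 9. Extracellular activity was recorded on days 5, 7, 9, 12; AUC values were fitted for loss relative to DMSO control.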

The nature of experiment [8]: CCTE_Shafer_MEA_dev_network_spike_number: CCTE's Neural Network Formation Assay for Number of Network Spikes, Shafer Lab (AID 2284048).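 For AC50: fit as a loss of signal meaning fewer network spikes than DMSO.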 The method, boiled down: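 Primary rat cortical neurons on PEI/laminin 48-well MEA plates, dosed from plating day 0 for 12 days, renewed at DIV 5 and 9. Network spike counts recorded DIV 5, 7, 9, 12, collapsed as trapezoidal AUC; DMSO baseline.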

Experiment [9] is described as follows: CCTE_Shafer_MEA_dev_spike_duration_mean: CCTE's Neural Network Formation Assay for Mean Spike Duration, Shafer Lab (AID 2284051).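 For AC50: potency for a decrease in mean network spike duration versus DMSO.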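 Note: mean network spike duration pooled as area under curve over DIV 5 to 12 recordings.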 The method, boiled down:
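With DMSO as baseline, loss of mean network spike duration was scored from extracellular recordings of rat cortical neurons on MEA plates. Exposure spanned plating to DIV 12; the four recording days were collapsed into one AUC value.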

The nature of experiment [10]: CCTE_Shafer_MEA_dev_network_spike_duration_std: CCTE's Neural Network Formation Assay for Standard Deviation of Network Spike Duration, Shafer Lab (AID 2284052).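 Note: area under curve of spike duration SD across recording days 5 to 12; hits are decreases in network spike duration SD versus DMSO vehicle.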 The method, boiled down:
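Developing networks of rat cortical neurons were exposed over twelve days in vitro on 48-well MEA plates. Trapezoidal AUC of recordings (DIV 5–12) was analysed for signal loss relative to DMSO vehicle.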

The nature of experiment [11]: CCTE_Shafer_MEA_dev_per_network_spike_spike_number_mean: CCTE's Neural Network Formation Assay for Mean Number of Spikes in a Network Spike, Shafer Lab (AID 2284053).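 For AC50: fitted as decrease in spikes per network spike relative to DMSO.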 The method, boiled down: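 First, rat cortical cells (1.5 x 10^5/well) were seeded onto MEA wells; second, dosing began at plating and was refreshed on DIV 5 and 9; finally, network-spike spike counts across DIV 5–12 were summarized as AUC.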

Experiment [12] is described as follows: CCTE_Shafer_MEA_dev_per_network_spike_spike_percent: CCTE's Neural Network Formation Assay for Percent of Spikes in a Network Spike, Shafer Lab (AID 2284054). Put shortly: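 Rat primary cortical neurons were grown on 48-well MEA plates (16 electrodes/well), exposed from plating day 0 through day 12, with treatment renewed on DIV 5 and 9. Percent of spikes within 0.05 s network-spike peaks was measured, summarised as AUC across days 5, 7, 9, 12.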

The nature of experiment [13]: CCTE_Shafer_MEA_dev_AB: CCTE's Alamar Blue Assay for Cytotoxicity in the Neural Network Formation Assay, Shafer Lab (AID 2284083; active = hit-call score of the fitted dose curve at least 0.9, where 1 is the maximum;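 note: resazurin reduction fluorescence as viability of cultured neurons; twelve days of exposure from plating with re-dosing on DIV 5 and 9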). The method, boiled down: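 Cytotoxicity companion to the developmental MEA: primary rat cortical neurons, 12-day exposure starting day 0, compound refreshed DIV 5 and 9; resazurin fluorescence, fitted against DMSO vehicle.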
The target in experiment [14] is Estrogen receptor (Homo sapiens) (UniProt P03372). The experiment is described as follows: CCTE_Deisenroth_AIME_384WELL_LUC_Shift: CCTE's 384-well Estrogen Receptor Transactivation Assay with AIME metabolic competence data shift (ERTA luciferase; difference in metabolism positive and negative), Deisenroth Lab (AID 2284041).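 Note: shift is response with S9 minus without S9 so positive means metabolism raised ER signal.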 The method, boiled down:
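Chemicals (0.002–200 uM, 10 points) pre-incubated 2 h with alginate-encapsulated induced male Sprague Dawley rat liver S9 or S9-free, then medium applied 24 h to VM7Luc4E2 cells; luciferase. Endpoint is per-concentration difference, S9-positive minus negative.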

Another experiment relates to DIO2 (gene 1734). The experiment is described as follows: CCTE_GLTED_hDIO2: CCTE's human Deiodinase 2 (DIO2) Inhibition Assay, Great Lakes Toxicology and Ecology Division (GLTED) Lab (AID 2284050; active = hit-call score of the fitted dose curve at least 0.9, where 1 is the maximum). The method, boiled down: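 In this cell-free test, chemicals are exposed to human deiodinase type 2 for 3 hours. Released iodide is determined spectrophotometrically via the Sandell-Kolthoff method, and signal loss relative to DMSO is fitted.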

Another experiment has as its system DIO3 (gene 1735). The experiment is described as follows: CCTE_GLTED_hDIO3: CCTE's human Deiodinase 3 (DIO3) Inhibition Assay, Great Lakes Toxicology and Ecology Division (GLTED) Lab (AID 2284055; active = hit-call score of the fitted dose curve at least 0.9, where 1 is the maximum;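 note: potency is for inhibition seen as loss of released iodide signal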). Put shortly: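 Enzyme activity is tracked as iodide release from substrate by recombinant human DIO3 over 3 h with chemical present. A second Sandell-Kolthoff step converts iodide to an absorbance signal, fitted relative to DMSO.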

Experiment [15] can be described thus: CCTE_Shafer_MEA_acute_AB: CCTE's Alamar Blue Assay for Cytotoxicity in the Neural Acute Assay, Shafer Lab (AID 2284069; active = hit-call score of the fitted dose curve at least 0.9, where 1 is the maximum;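 note: active compounds lower the viability signal compared with DMSO wells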). The method, boiled down: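 Cytotoxicity endpoint for acute MEA exposures of primary rat cortical neurons on day 13 or 15. Resazurin reduction is read fluorescently at 544/590 nm, with DMSO as the negative-control baseline.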
For orientation: Resazurin is reduced to fluorescent resorufin, in cell work by metabolically active cells.

Experiment [16] in a line: UKN5_HCS_SBAD2_cell_viability: Viability Assessment in the University of Konstanz (UKN) Leist Lab Neurite Outgrowth Assay in human iPSC-derived immature Dorsal Root Ganglia Neurons (UKN5) (AID 2284056). Put shortly: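 iPSC-derived immature peripheral neurons (SBAD2) seeded on Matrigel with CHIR99021, SU5402 and DAPT, dosed 1 h later for 24 h. Viability from Hoechst H-33342 and calcein-AM live staining, high-content imaging; bidirectional fit versus DMSO.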

Experiment [17] is described as follows: CCTE_Shafer_MEA_dev_LDH: CCTE's Lactate Dehydrogenase Assay for Cytotoxicity in the Neural Network Formation Assay, Shafer Lab (AID 2284068; active = hit-call score of the fitted dose curve at least 0.9, where 1 is the maximum;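 note: exposure for twelve days from plating with re-dosing on DIV 5 and 9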). Put shortly:
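Developing rat cortical networks on MEA plates are exposed to compound for 12 days from plating. LDH activity is measured spectrophotometrically, with DMSO as baseline.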

Experiment [18] in a line: UKN5_HCS_SBAD2_neurite_outgrowth: University of Konstanz (UKN) Leist Lab Neurite Outgrowth Assay in human iPSC-derived immature Dorsal Root Ganglia Neurons (UKN5) (AID 2284070). The note with it: actives raise or lower the signal. The method, boiled down:
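SBAD2 neurons, 24 h compound treatment, calcein-AM neurite area via HCS imaging; DMSO baseline, gain or loss of signal.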

Molecules are shown by their SMILES. Results filed as inconclusive are left out. Active and inactive are the calls of the source. Rule for the calls, unless noted: active = hit-call score of the fitted dose curve at least 0.9, where 1 is the maximum; inactive = score below 0.9.

What is called AC50 is the midpoint of the concentration-response curve, whichever way the signal moves.

Chain of Estrogen receptor (Homo sapiens) (P03372 whole entry, looked up): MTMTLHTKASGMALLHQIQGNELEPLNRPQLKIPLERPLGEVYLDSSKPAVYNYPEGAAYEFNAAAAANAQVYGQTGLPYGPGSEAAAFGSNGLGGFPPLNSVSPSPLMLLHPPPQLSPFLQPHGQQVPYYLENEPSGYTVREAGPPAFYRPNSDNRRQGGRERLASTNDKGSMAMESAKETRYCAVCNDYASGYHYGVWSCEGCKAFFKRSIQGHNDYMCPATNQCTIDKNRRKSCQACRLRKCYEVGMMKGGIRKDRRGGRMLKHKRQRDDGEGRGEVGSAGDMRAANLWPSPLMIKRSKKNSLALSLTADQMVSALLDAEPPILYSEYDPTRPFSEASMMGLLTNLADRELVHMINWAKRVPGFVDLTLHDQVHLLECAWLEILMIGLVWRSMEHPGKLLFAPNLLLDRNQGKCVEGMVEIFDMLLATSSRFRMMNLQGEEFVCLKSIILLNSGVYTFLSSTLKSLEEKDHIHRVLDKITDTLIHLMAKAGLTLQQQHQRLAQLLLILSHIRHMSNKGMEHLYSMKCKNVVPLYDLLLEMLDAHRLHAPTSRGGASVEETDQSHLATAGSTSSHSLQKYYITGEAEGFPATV

In the case of `O=C(OC(=O)C(F)(F)C(F)(F)F)C(F)(F)C(F)(F)F`, the result in [1], in experiment [2], in experiment [3], in experiment [4], in experiment [5] and in experiment [6] was inactive. The compound was called inactive in experiment [7], in [8], in experiment [9], in experiment [10], in experiment [11] and in experiment [12]. In addition, in [13], the call was inactive.

Consider `Cc1cc(Cc2cc(C)cc(C(C)(C)C)c2O)c(O)c(C(C)(C)C)c1`, for which, in experiment [14], the result was inactive. Further, the AC50 in the experiment on DIO2 (gene 1734) is 97600 nM (active); in the experiment with DIO3 (gene 1735), 14200 nM (active).

For the compound `CCC(C)c1ccccc1O` (configuration not stated), the result in experiment [15] was inactive.

Take `CCCCc1oc2ccccc2c1C(=O)c1cc(I)c(OCCN(CC)CC)c(I)c1`: the call in experiment [15] was inactive.

As for `N=C(N)c1ccc(OCCCCCOc2ccc(C(=N)N)cc2)cc1`, the outcome in [15] was inactive.

For the compound `NC(C(F)(F)F)C(F)(F)F`, the call in experiment [1], in experiment [2], in experiment [3], in experiment [4], in experiment [5] and in [6] was inactive. For the same compound, the outcome in [7], in experiment [8], in [9], in experiment [10], in [11] and in [12] was inactive. Besides, the compound was called inactive in experiment [13].

Regarding `Nc1ccn([C@@H]2O[C@H](CO)[C@@H](O)C2O)c(=O)n1` (some centres not stated), the AC50 was 472 nM (active) in [1]; 314 nM (active) in [2]; 333 nM (active) in experiment [3]; 850 nM (active) in [4]; 856 nM (active) in [5]; 695 nM (active) in experiment [6]. For the same compound, the AC50 in experiment [8] was 125 nM (active); in [9], 358 nM (active); in experiment [10], 239 nM (active); in experiment [11] it was 205 nM (active); in [12] it was 119 nM (active); in experiment [17] it was 1000 nM (active). Moreover, the AC50 in experiment [18] was 611 nM (active); in experiment [13], 969 nM (active). The call in experiment [7] and in experiment [16] was inactive.

On to `O=C(F)C(F)(F)C(F)(F)C(F)(F)C(F)F`, for which the compound was called inactive in [1], in [2], in [3], in experiment [4], in experiment [5] and in experiment [6]. The call in [7], in [8], in [9], in experiment [10], in [11] and in experiment [12] was inactive. For the same compound, the result in experiment [13] was inactive.

For `OCC(CO)(CBr)CBr`, the result in [15] was inactive.

With `O=CC(F)(F)C(F)(F)C(F)(F)C(F)F`, the compound was called inactive in experiment [1], in experiment [2], in experiment [3], in experiment [4], in experiment [5] and in experiment [6]. Moreover, the call in experiment [7], in experiment [8], in [9], in experiment [10], in experiment [11] and in experiment [12] was inactive.

As to `O=C(F)C(F)(F)C(F)(F)C(F)(F)C(=O)F`, the compound was called inactive in [1], in [2], in experiment [3], in [4], in experiment [5] and in experiment [6]. Moreover, the compound was called inactive in experiment [7], in experiment [8], in [9], in experiment [10], in [11] and in experiment [12]. In experiment [13], the compound was called inactive.

Values taken from PubChem BioAssay (EPA / NIEHS).
